# From the supplement of paper PMC6411743
# ± gives the standard deviation of the averaged measurements. About 6,500 targets were measured; listed, in parts, are those with the largest changes and a random draw of the rest.
# Legend:
# Assay in all cases: NP40-soluble protein abundance relative to vehicle (solubility fold change) (ratio); higher = more soluble protein in presence of ATP
# ALG5 = molecular target: T1, ALG5 (UniProt Q9Y673)
# T1 sequence (whole entry): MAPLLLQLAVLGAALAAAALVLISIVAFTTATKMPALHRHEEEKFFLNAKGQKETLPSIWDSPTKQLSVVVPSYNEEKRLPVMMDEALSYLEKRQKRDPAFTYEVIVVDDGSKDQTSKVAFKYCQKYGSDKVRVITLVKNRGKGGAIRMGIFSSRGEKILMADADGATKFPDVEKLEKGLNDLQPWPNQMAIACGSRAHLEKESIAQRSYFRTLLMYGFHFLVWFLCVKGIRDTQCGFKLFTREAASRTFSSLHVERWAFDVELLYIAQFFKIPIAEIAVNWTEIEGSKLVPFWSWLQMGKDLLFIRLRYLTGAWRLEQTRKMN
# Summary of the method: (§1)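 Values are fold changes against the detergent-processed vehicle, based on vsn-normalised intensities. Jurkat crude lysate was treated at eight concentrations from 0.1 to 10 mM (10 min at room temperature, then 3 min at 37 °C), solubilised with 0.8% NP40 and benzonase, ultracentrifuged and analysed by TMT-labelled LC-MS/MS over three independent experiments.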
# DDX52 = molecular target: T2, DDX52 (UniProt Q9Y2R4)
# T2 sequence (whole entry): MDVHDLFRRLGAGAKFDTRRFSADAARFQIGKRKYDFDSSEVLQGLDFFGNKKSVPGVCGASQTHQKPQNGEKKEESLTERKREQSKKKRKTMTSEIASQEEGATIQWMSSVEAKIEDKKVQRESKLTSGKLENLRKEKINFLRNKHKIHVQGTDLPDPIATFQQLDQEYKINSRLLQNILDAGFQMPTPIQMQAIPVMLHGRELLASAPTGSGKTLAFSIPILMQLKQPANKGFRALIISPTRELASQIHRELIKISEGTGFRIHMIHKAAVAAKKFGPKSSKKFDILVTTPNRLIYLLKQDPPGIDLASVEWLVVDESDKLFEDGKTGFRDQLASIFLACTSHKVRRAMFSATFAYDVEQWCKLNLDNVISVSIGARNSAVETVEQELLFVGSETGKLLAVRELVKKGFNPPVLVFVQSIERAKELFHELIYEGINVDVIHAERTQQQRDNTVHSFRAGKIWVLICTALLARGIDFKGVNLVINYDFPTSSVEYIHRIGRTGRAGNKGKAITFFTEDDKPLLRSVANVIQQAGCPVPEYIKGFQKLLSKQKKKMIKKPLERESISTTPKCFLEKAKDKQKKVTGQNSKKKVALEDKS
# Summary of the method: as §1
# FHOD1 = molecular target: T3, FHOD1 (UniProt Q9Y613)
# T3 sequence (whole entry): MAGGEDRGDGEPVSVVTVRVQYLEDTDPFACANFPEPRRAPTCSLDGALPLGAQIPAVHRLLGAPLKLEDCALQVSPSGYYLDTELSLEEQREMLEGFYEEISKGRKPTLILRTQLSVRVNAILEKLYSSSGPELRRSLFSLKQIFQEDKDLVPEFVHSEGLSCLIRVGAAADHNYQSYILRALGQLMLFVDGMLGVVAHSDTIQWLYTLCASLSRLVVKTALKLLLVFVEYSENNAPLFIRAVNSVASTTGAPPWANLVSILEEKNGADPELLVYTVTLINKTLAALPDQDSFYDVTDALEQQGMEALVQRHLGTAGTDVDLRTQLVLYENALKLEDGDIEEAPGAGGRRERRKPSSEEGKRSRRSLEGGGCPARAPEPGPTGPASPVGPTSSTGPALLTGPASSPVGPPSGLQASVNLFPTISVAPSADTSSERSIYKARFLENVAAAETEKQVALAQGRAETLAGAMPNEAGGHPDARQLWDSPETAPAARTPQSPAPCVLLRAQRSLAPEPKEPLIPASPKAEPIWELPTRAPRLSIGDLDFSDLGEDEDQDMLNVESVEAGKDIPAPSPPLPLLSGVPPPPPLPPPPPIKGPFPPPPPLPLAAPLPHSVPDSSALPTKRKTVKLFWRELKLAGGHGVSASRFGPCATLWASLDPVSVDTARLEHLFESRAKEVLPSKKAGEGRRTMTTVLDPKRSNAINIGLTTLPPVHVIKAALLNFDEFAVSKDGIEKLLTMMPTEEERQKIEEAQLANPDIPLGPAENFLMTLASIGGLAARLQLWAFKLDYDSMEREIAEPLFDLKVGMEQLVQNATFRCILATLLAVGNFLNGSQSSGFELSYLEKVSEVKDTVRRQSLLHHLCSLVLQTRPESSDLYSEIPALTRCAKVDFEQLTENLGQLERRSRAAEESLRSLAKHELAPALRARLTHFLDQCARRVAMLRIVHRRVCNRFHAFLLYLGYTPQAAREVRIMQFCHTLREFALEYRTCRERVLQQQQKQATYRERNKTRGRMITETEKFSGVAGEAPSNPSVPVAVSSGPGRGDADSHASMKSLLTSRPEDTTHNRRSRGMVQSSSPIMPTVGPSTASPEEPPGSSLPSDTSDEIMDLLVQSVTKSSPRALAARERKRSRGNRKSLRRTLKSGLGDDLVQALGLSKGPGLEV
# Summary of the method: as §1
# UniProt Q9Y6I3|Q9Y6I3-3 = molecular target: T4, UniProt Q9Y6I3|Q9Y6I3-3
# T4 sequence (whole entry): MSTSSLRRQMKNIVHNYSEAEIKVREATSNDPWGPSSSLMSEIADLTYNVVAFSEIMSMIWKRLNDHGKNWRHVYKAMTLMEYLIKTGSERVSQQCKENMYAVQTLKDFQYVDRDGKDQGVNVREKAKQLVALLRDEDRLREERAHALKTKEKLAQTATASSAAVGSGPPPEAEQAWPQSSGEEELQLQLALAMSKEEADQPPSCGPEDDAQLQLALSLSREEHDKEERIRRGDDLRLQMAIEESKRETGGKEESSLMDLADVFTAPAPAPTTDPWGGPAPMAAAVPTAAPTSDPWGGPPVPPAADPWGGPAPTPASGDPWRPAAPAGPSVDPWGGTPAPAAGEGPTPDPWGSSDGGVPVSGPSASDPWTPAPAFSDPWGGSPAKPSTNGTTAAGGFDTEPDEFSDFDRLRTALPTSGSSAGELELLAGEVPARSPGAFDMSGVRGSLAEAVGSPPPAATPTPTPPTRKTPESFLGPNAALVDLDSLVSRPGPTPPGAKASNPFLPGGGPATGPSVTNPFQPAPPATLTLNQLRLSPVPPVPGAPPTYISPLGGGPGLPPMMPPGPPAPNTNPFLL
# Summary of the method: as §1
# [1] = molecular target: T5, UniProt Q9Y6M7-13|Q9Y6M7-6|Q9Y6M7-9|Q9Y6M7-5|A0A0A0MST8
# T5 sequence (whole entry): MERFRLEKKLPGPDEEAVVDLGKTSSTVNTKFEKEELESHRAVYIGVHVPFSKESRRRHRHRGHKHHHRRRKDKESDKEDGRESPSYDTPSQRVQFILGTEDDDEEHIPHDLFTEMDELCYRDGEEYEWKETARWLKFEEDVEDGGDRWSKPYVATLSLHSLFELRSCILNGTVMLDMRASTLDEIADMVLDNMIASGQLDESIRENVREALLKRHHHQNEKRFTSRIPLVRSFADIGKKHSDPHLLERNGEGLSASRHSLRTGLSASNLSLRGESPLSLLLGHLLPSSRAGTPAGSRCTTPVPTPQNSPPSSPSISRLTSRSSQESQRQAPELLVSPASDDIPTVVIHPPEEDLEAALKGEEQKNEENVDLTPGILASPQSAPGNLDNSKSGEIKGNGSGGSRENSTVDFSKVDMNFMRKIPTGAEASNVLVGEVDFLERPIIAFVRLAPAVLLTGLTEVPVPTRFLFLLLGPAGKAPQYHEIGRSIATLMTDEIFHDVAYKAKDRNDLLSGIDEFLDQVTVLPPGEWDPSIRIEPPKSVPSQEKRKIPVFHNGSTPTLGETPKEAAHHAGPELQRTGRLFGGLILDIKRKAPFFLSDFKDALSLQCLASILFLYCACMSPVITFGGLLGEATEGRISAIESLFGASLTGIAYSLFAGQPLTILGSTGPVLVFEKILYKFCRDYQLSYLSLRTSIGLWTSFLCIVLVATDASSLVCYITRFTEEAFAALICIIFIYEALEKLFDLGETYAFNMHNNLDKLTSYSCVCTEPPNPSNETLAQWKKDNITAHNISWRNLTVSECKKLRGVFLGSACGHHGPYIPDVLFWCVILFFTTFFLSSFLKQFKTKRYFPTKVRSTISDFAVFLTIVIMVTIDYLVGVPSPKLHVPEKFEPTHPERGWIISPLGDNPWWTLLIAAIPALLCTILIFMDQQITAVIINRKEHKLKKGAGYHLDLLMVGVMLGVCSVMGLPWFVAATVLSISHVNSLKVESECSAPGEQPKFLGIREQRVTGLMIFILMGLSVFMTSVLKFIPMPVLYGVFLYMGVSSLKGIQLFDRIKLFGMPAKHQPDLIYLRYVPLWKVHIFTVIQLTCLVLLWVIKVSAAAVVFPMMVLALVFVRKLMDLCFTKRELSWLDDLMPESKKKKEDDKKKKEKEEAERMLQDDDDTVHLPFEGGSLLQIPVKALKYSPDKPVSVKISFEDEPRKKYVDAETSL
# Summary of the method: as §1
smiles,measurement,setting,value
Nc1ncnc2c1ncn2[C@@H]1O[C@H](COP(=O)(O)OP(=O)(O)OP(=O)(O)O)[C@@H](O)[C@H]1O [adenosine triphosphate],NP40-soluble protein abundance,ALG5; concentration: 1mM,1.03 ± 0.089
same,NP40-soluble protein abundance,ALG5; concentration: 2mM,1.02 ± 0.074
same,NP40-soluble protein abundance,ALG5; concentration: 4mM,1.03 ± 0.088
same,NP40-soluble protein abundance,ALG5; concentration: 6mM,0.97 ± 0.13
same,NP40-soluble protein abundance,ALG5; concentration: 8mM,1.03 ± 0.1
same,NP40-soluble protein abundance,ALG5; concentration: 10mM,1.02 ± 0.058
same,NP40-soluble protein abundance,DDX52; concentration: 1mM,1.11 ± 0.11
same,NP40-soluble protein abundance,DDX52; concentration: 2mM,1.16 ± 0.17
same,NP40-soluble protein abundance,DDX52; concentration: 4mM,1.31 ± 0.27
same,NP40-soluble protein abundance,DDX52; concentration: 6mM,1.41 ± 0.23
same,NP40-soluble protein abundance,DDX52; concentration: 8mM,1.51 ± 0.37
same,NP40-soluble protein abundance,DDX52; concentration: 10mM,1.71 ± 0.49
same,NP40-soluble protein abundance,FHOD1; concentration: 1mM,0.963 ± 0.062
same,NP40-soluble protein abundance,FHOD1; concentration: 2mM,1.01 ± 0.085
same,NP40-soluble protein abundance,FHOD1; concentration: 4mM,1.02 ± 0.058
same,NP40-soluble protein abundance,FHOD1; concentration: 6mM,1.01 ± 0.078
same,NP40-soluble protein abundance,FHOD1; concentration: 8mM,0.952 ± 0.068
same,NP40-soluble protein abundance,FHOD1; concentration: 10mM,0.96 ± 0.055
same,NP40-soluble protein abundance,UniProt Q9Y6I3|Q9Y6I3-3; concentration: 1mM,0.932 ± 0.045
same,NP40-soluble protein abundance,UniProt Q9Y6I3|Q9Y6I3-3; concentration: 2mM,0.915 ± 0.018
same,NP40-soluble protein abundance,UniProt Q9Y6I3|Q9Y6I3-3; concentration: 4mM,0.915 ± 0.023
same,NP40-soluble protein abundance,UniProt Q9Y6I3|Q9Y6I3-3; concentration: 6mM,0.927 ± 0.037
same,NP40-soluble protein abundance,UniProt Q9Y6I3|Q9Y6I3-3; concentration: 8mM,0.907 ± 0.029
same,NP40-soluble protein abundance,UniProt Q9Y6I3|Q9Y6I3-3; concentration: 10mM,0.894 ± 0.014
same,NP40-soluble protein abundance,[1]; concentration: 1mM,1.05 ± 0.022
same,NP40-soluble protein abundance,[1]; concentration: 2mM,1.03 ± 0.026
same,NP40-soluble protein abundance,[1]; concentration: 4mM,1.05 ± 0.036
same,NP40-soluble protein abundance,[1]; concentration: 6mM,1.04 ± 0.032
same,NP40-soluble protein abundance,[1]; concentration: 8mM,1.06 ± 0.024
same,NP40-soluble protein abundance,[1]; concentration: 10mM,1.02 ± 0.034
